A number with no mark means an inactive call.
These compounds were tested on Caenorhabditis elegans L1 (N2) (assay: survival and reproduction score of C. elegans L1 (0: 0-10 living worms, 1: 11-20, 2: 21-50, 3: >50, 4: overgrown) (score 0-4); higher = more worms, less nematicidal, active = 1 or less; extreme values may be limits of the assay). Settings: 60 µM; 6 days; temperature: 20 °C.
Summary of the method: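 Synchronized C. elegans N2 L1s (about 20 per well) were grown in 96-well plates in liquid NGM with E. coli HB101 and compound at 60 µM final (0.6% v/v DMSO), shaken sealed at 200 rpm and 20 °C for 6 days. The ordinal score for survival and reproduction counted living worms per well under a dissection microscope. The scale ran 0 (0–10 worms) to 4 (overgrown, starved), averaged over two biological replicates.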

Q: With CCOc1cc(C#N)ccc1OCc1nc(-c2cccs2)no1 as the compound, how does the “survival and reproduction score” value read?
A: 4

Q: Cc1cc(OCc2nc(-c3cccnc3)no2)ccc1Cl was tested. Which “survival and reproduction score” value did it give?
A: 4

Q: For CCCCC(=O)Nc1ccccc1-c1nc(-c2ccncc2)no1, which “survival and reproduction score” value is on record?
A: 4

Q: For CCOc1ccccc1-c1nnc(SCC(=O)N2CCC(C)CC2)o1, which “survival and reproduction score” value is on record?
A: 4

Q: Cn1cc(C(=O)CSc2nnc(-c3cccc(Cl)c3)o2)c2ccccc21 was tested. Which “survival and reproduction score” value did it give?
A: 4

Q: With Clc1ccc(-c2noc(COc3ccc4c(c3)OCO4)n2)cc1 as the compound, how does the “survival and reproduction score” value read?
A: 4

Q: c1ccc(-c2nnc(SCc3nc4ccccc4[nH]3)o2)cc1 was tested. Which “survival and reproduction score” value did it give?
A: 4

Q: How did the “survival and reproduction score” value turn out when Cc1ccc(SC(C)c2nc(-c3ccncc3)no2)cc1 (centres undefined) was run?
A: 4

Q: Which “survival and reproduction score” value does the source give for O=C(Nc1ccccc1-c1nc(-c2cccnc2)no1)c1cccs1 here?
A: 4

Q: How did the “survival and reproduction score” value turn out when Cc1ccc(-c2nc(C3CCCCC3)no2)cc1 was run?
A: 0 (active)

Q: Which “survival and reproduction score” value does the source give for O=C(CSc1nnc(-c2ccccc2Cl)o1)c1ccc2c(c1)CCCC2 here?
A: 4

Q: With Clc1ccc(-c2nc(-c3ccncc3)no2)c(Cl)c1 as the compound, how does the “survival and reproduction score” value read?
A: 2

Q: O=C(CSc1nnc(-c2ccco2)o1)NC1CCCCC1 was tested. Which “survival and reproduction score” value did it give?
A: 4

Q: How did the “survival and reproduction score” value turn out when COc1ccccc1-c1nc(-c2cccc(Br)c2)no1 was run?
A: 4

Q: With Clc1ccccc1OCc1nc(-c2cccs2)no1 as the compound, how does the “survival and reproduction score” value read?
A: 4

Q: With COc1cccc(-c2nnc(SCC(=O)Nc3ccccc3)o2)c1 as the compound, how does the “survival and reproduction score” value read?
A: 4

Q: For Brc1ccc(-c2nc(-c3cccnc3)no2)cc1, which “survival and reproduction score” value is on record?
A: 0 (active)

Q: Which “survival and reproduction score” value does the source give for O=C(c1ccccc1-c1nc(-c2ccccc2Cl)no1)N1CCCC1 here?
A: 4

Q: Which “survival and reproduction score” value does the source give for Cc1cc(OCc2nc(-c3ccncc3)no2)c(C)c(C)c1Br here?
A: 4

Q: With Cc1cc(OCc2nc(-c3cccnc3)no2)c(C)c(C)c1Br as the compound, how does the “survival and reproduction score” value read?
A: 4

Q: Which “survival and reproduction score” value does the source give for O=C(CSc1nnc(-c2cccc(Cl)c2)o1)Nc1ccccc1 here?
A: 4

Q: With Cc1cc(Cl)ccc1OCc1nc(-c2ccc(F)cc2)no1 as the compound, how does the “survival and reproduction score” value read?
A: 4

Q: Which “survival and reproduction score” value does the source give for CC1CC(C)CN(C(=O)CSc2nnc(-c3ccccc3)o2)C1 (centres undefined) here?
A: 4

Q: How did the “survival and reproduction score” value turn out when CCc1ccc(C(=O)Nc2ccccc2-c2nc(-c3cccnc3)no2)cc1 was run?
A: 4

Q: With CCOc1ccc(-c2noc(-c3ccncc3)n2)cc1OC as the compound, how does the “survival and reproduction score” value read?
A: 4

Q: For CCN(CC)C(=O)CSc1nnc(-c2ccc(Br)cc2)o1, which “survival and reproduction score” value is on record?
A: 4

Q: How did the “survival and reproduction score” value turn out when Cc1ccc(-c2noc(-c3ccc4c(c3)OCCO4)n2)cc1 was run?
A: 4

Q: O=C(NCCc1ccccc1)c1ccccc1-c1nc(-c2ccccc2Cl)no1 was tested. Which “survival and reproduction score” value did it give?
A: 4

Q: Which “survival and reproduction score” value does the source give for COc1ccccc1-c1nnc(SCC(=O)Nc2ccccc2Cl)o1 here?
A: 4

Q: C=CCOc1ccc(-c2nc(-c3cccnc3)no2)cc1 was tested. Which “survival and reproduction score” value did it give?
A: 0 (active)

Q: With COc1ccccc1OCc1nc(-c2cccc(C)c2)no1 as the compound, how does the “survival and reproduction score” value read?
A: 4

Q: Which “survival and reproduction score” value does the source give for COc1cccc(-c2noc(-c3ccccc3C)n2)c1 here?
A: 0.5 (active)

Q: Cc1ccc(-c2nc(-c3ccncc3)no2)cc1Cl was tested. Which “survival and reproduction score” value did it give?
A: 0 (active)

Q: For O=C(c1ccccc1-c1nc(-c2ccc(F)cc2)no1)N1CCCC1, which “survival and reproduction score” value is on record?
A: 4

Q: For CCOC(=O)c1c(NC(=O)CSc2nnc(-c3ccc(Cl)cc3)o2)sc(C(C)=O)c1C, which “survival and reproduction score” value is on record?
A: 4

Q: CCOc1ccccc1-c1nc(-c2ccc(Br)cc2)no1 was tested. Which “survival and reproduction score” value did it give?
A: 3

Q: How did the “survival and reproduction score” value turn out when Clc1ccc(OCc2nc(-c3ccncc3)no2)cc1 was run?
A: 4

Q: With Cc1cccc(-c2noc(COc3ccc(C)c(C)c3)n2)c1 as the compound, how does the “survival and reproduction score” value read?
A: 4

Q: For CC(=O)Nc1ccc(NC(=O)c2ccccc2-c2nc(-c3ccccc3Cl)no2)cc1, which “survival and reproduction score” value is on record?
A: 4

Source: the supplement of paper PMC11219838
